In one experiment the test system is SERPINA7 (gene 6906). In words: CCTE_GLTED_hTBG: CCTE's human Thyroxine-binding Globulin (TBG) Inhibition Assay, Great Lakes Toxicology and Ecology Division (GLTED) Lab (AID 2284343; active = hit-call score of the fitted dose curve at least 0.9, where 1 is the maximum;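 also: active chemicals lower fluorescence versus DMSO baseline by displacing probe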). Put shortly:
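Steps: combine TBG with chemical; incubate 2 hours so that disruptors release ANSA; record fluorescence (380 ex, 475 em). Loss of signal was fitted against DMSO controls.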

Experiment [1] is described as follows: CCTE_Padilla_ZF_Score.General: CCTE's 144 Hour Post-fertilization zebrafish Assay Score for General Malformation, Padilla Lab (AID 2284411). In a few lines: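 Malformation, death and hatching were scored at 6 dpf by two blinded observers under a stereo microscope. Embryos were dosed singly from 6-8 hpf in sealed plates of 10% Hanks' at 26C and rinsed on 5 dpf; DMSO baseline.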

A short description of experiment [2]: CCTE_Mundy_HCI_iCellGluta_NOG_NeuriteCount: CCTE's Neurite Outgrowth Assay in iCellGluta cells for Neurite Count, Mundy Lab (AID 2284342; active = hit-call score of the fitted dose curve at least 0.9, where 1 is the maximum;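 also: chemical exposure about 48 hours starting 2 hours after plating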).
For experiment [3], the system named is SRY-box transcription factor 2 (SOX2) Protein Expression, Deisenroth Lab, SOX2 (gene 6657). In words: CCTE_Deisenroth_DEVTOX-GLR_legacy_Sox2: (Legacy) CCTE's DevTox GLR-Endo Assay Evaluation of SRY-box transcription factor 2 (SOX2) Protein Expression, Deisenroth Lab (AID 2284346). In a few lines: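 Read-out: fraction of Sox2+ cells by high-content fluorescence imaging of fixed RUES2-GLR cells after 48 h differentiation with two 24 h-spaced exposures. Positivity cutoff 5x BMAD above endoderm control median; 0.2% DMSO median subtracted.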

Experiment [4] has the same test system. In words: CCTE_Deisenroth_DEVTOX-GLR_Endo_SOX2: CCTE's DevTox GLR-Endo Assay Evaluation of SRY-box transcription factor 2 (SOX2) Protein Expression, Deisenroth Lab (AID 2284412; active = hit-call score of the fitted dose curve at least 0.9, where 1 is the maximum). Put shortly:
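Endpoint is percent SOX2-positive cells (SOX2+ count/total cells) minus 0.2% DMSO control, from high-content imaging of fixed, nuclear-stained RUES2-GLR cells. Dosing twice at 24 h intervals over 48 h differentiation, 1 nM–200 uM in 10 points.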

Experiment [5] deals with SRY-box transcription factor 17 (SOX17) Protein Expression, Deisenroth Lab, SOX17 (gene 64321). In words: CCTE_Deisenroth_DEVTOX-GLR_Endo_SOX17: CCTE's DevTox GLR-Endo Assay Evaluation of SRY-box transcription factor 17 (SOX17) Protein Expression, Deisenroth Lab (AID 2284413). In a few lines:
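Human RUES2-GLR cells carrying an inducible fluorescent reporter are differentiated in defined media for 48 h and dosed twice, 24 h apart. After fixation and nuclear staining, imaging yields SOX17+ cell percentage relative to 0.2% DMSO-treated differentiated cells.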

The test system of experiment [6] is Brachyury (BRA) Protein Expression, TBXT (gene 6862). In words: CCTE_Deisenroth_DEVTOX-GLR_Endo_BRA: CCTE's DevTox GLR-Endo Assay Evaluation of Brachyury (BRA) Protein Expression, Deisenroth Lab (AID 2284417). Put shortly:
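Endpoint is the fraction of BRA reporter-positive cells over total nuclei, corrected by subtracting the 0.2% DMSO value. Chemicals (1 nM - 200 uM, 10 points) were dosed twice during 48 h differentiation of RUES2-GLR cells, read by imaging.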

Experiment [7] can be described thus: CCTE_Deisenroth_DEVTOX-GLR_Endo_CellCount: Viability Assessment in CCTE's DevTox GLR-Endo Assay, Deisenroth Lab (AID 2284420). Put shortly:
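RUES2-GLR human pluripotent cells seeded 24 h, then differentiated 48 h with two chemical exposures at 24 h intervals (10-point, 1 nM - 200 uM). Fixed, nuclear-stained, imaged; nuclei counts give % change in cell count versus 0.2% DMSO.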

For experiment [8], the system named is SRY-box transcription factor 17 (SOX17) Protein Expression, Deisenroth Lab, SOX17 (gene 64321). In words: CCTE_Deisenroth_DEVTOX-GLR_Pluri_SOX17: CCTE's DevTox GLR-Pluri Assay Evaluation of SRY-box transcription factor 17 (SOX17) Protein Expression, Deisenroth Lab (AID 2284427; active = hit-call score of the fitted dose curve at least 0.9, where 1 is the maximum). In a few lines:
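RUES2-GLR human pluripotent cells were seeded 24 h, then differentiated 48 h in defined media with two chemical exposures 24 h apart (10-point series, 1 nM - 200 uM). Fixed, nuclear-stained cells were imaged; %SOX17+ cells minus 0.2% DMSO control reported.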

Experiment [9] has as its system SRY-box transcription factor 2 (SOX2) Protein Expression, Deisenroth Lab, SOX2 (gene 6657). In words: CCTE_Deisenroth_DEVTOX-GLR_Pluri_SOX2: CCTE's DevTox GLR-Pluri Assay Evaluation of SRY-box transcription factor 2 (SOX2) Protein Expression, Deisenroth Lab (AID 2284428). Put shortly:
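Human pluripotent RUES2-GLR cells were seeded 24 h, then differentiated 48 h in defined media with two chemical doses at 24-h intervals (10-point, 1 nM–200 uM). Nuclear-stained cells were imaged; SOX2+ cells/cell count gave percent change versus 0.2% DMSO control.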

Experiment [10] has as its system Brachyury (BRA) Protein Expression, Deisenroth Lab, TBXT (gene 6862). In words: CCTE_Deisenroth_DEVTOX-GLR_Pluri_BRA: CCTE's DevTox GLR-Pluri Assay Evaluation of Brachyury (BRA) Protein Expression, Deisenroth Lab (AID 2284429; active = hit-call score of the fitted dose curve at least 0.9, where 1 is the maximum). Put shortly:
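RUES2-GLR reporter line; 48 h mesoderm differentiation; two exposures, 24 h apart; 1 nM - 200 uM, 10 points; nuclear stain, high-content imaging, 5 fields/well; endpoint = %BRA+ cells of total count minus 0.2% DMSO; n=4.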

Experiment [11] in a line: CCTE_Padilla_ZF_Score.Craniofacial: CCTE's 144 Hour Post-fertilization zebrafish Assay Score for Craniofacial Malformation, Padilla Lab (AID 2284405). Put shortly: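 Craniofacial defects were scored at 6 dpf by two blinded observers using stereomicroscopy. Exposure of wild-type embryos began at 6–8 hpf in sealed wells of 10% Hanks' solution at 26C, with chemical removed by rinsing at 5 dpf.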

Experiment [12] can be described thus: CCTE_Padilla_ZF_Score.Edema: CCTE's 144 Hour Post-fertilization zebrafish Assay Score for Edema Malformation, Padilla Lab (AID 2284406). Put shortly: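 Edema scored at 6 dpf by two blinded observers under a stereo microscope, in single outbred wild-type larvae exposed from 6-8 hpf in sealed wells (Hanks', 26C, 14:10 h light) and chemical-free after a 5 dpf rinse.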

Experiment [13] in a line: CCTE_Padilla_ZF_Score.Spine: CCTE's 144 Hour Post-fertilization zebrafish Assay Score for Spine Malformation, Padilla Lab (AID 2284407). Put shortly: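 Spine malformation scored at 6 dpf by two independent blinded observers under stereomicroscope, after static sealed exposure from 6–8 hpf at 26C in Hanks' solution with rinse on 5 dpf. Positive-direction fit against DMSO control.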

A short description of experiment [14]: CCTE_Padilla_ZF_Score.Swim_bladder: CCTE's 144 Hour Post-fertilization zebrafish Assay Score for Swim Bladder Malformation, Padilla Lab (AID 2284408). In a few lines: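 Swim bladder inflation scored at 6 dpf by two blinded observers under a stereo microscope. Exposure ran from 6–8 hpf in sealed wells of 10% Hanks' at 26C, with rinsing at 5 dpf; DMSO served as baseline.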

Experiment [15] is described as follows: CCTE_Padilla_ZF_Score.Position: CCTE's 144 Hour Post-fertilization zebrafish Assay Score for Position, Padilla Lab (AID 2284409). Put shortly: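 Wild-type zebrafish embryos (with chorions) exposed singly from 6–8 hpf in sealed wells of Hanks' solution at 26C, rinsed at 5 dpf. At 6 dpf, blinded assessors scored abnormal water-column position by brightfield stereomicroscopy, relative to DMSO.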

A short description of experiment [16]: CCTE_Padilla_ZF_Score.Living: CCTE's 144 Hour Post-fertilization zebrafish Assay Score for Viability, Padilla Lab (AID 2284410).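 Also: larval death at 6 dpf judged by absent heartbeat or coagulation.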 In a few lines:
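Mortality at 6 dpf, judged as absent heartbeat or coagulation by two blinded observers, after sealed static exposure beginning at 6–8 hpf at 26C. Larvae were rinsed free of chemical at 5 dpf, and activity was fitted relative to DMSO.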

The nature of experiment [17]: CCTE_Padilla_ZF_Score.Tail: CCTE's 144 Hour Post-fertilization zebrafish Assay Score for Tail Malformation, Padilla Lab (AID 2284414). In a few lines: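 Tail malformations were scored at 6 dpf by two blinded assessors under a stereo microscope. Chorionated embryos had been exposed from 6-8 hpf in sealed wells of 10% Hanks' at 26 C, then rinsed free of chemical at 5 dpf.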

Experiment [18] can be described thus: CCTE_Padilla_ZF_Score.Blood_pooling: CCTE's 144 Hour Post-fertilization zebrafish Assay Score for Blood Pooling, Padilla Lab (AID 2284415). Put shortly:
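Blood pooling was scored at 6 dpf under a stereo microscope by two blinded assessors, fitted upward against DMSO. Single embryos were dosed at 6–8 hpf in 10% Hanks', kept sealed at 26C (14:10 h cycle) and rinsed at 5 dpf.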

A short description of experiment [19]: CCTE_Padilla_ZF_Score.Any: CCTE's 144 Hour Post-fertilization zebrafish Assay Score for Any Mortality or Malformation, Padilla Lab (AID 2284416). In a few lines: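 Wild-type zebrafish embryos with chorions, one per well in 10% Hanks' from 6–8 hpf, dosed in sealed plates at 26 C, 14:10 h light:dark; rinsed at 5 dpf; blinded scoring at 6 dpf for death or malformation, versus DMSO.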

Results filed as inconclusive are left out. Calls of active or inactive are those of the source. The calls were made as follows, unless noted: active = hit-call score of the fitted dose curve at least 0.9, where 1 is the maximum; inactive = score below 0.9.

As to `BrCc1cccc(Oc2ccccc2)c1`, the AC50 in the experiment on SERPINA7 (gene 6906) is 23.3 µM (active). For the compound `c1ccc(Oc2ccccc2)cc1`, the result in experiment [1] was inactive. Same read-out and setting: with `CC1(C)C2=CCCC(C)(C)[C@]23CC[C@H]1C3` the entry was “inactive”. On to `Cc1ccc(S(=O)(=O)Oc2ccc(N=Nc3ccc(-c4ccc(N=Nc5c(O)ccc6cc(S(=O)(=O)O)cc(S(=O)(=O)O)c56)c(C)c4)cc3C)cc2)cc1`, for which the AC50 in the experiment with SERPINA7 (gene 6906) is 3.93 µM (active). With `CCCCCCC(CO)CCCC` (stereo not drawn), the AC50 with SERPINA7 (gene 6906) is 24.2 µM (active). Regarding `CN(C)CCOC(C)(c1ccccc1)c1ccccn1` (stereo not drawn), in experiment [2], the compound was called inactive.

With `COCCc1ccc(OCC(O)CNC(C)C)cc1` (stereo not drawn), the compound was classed as inactive in experiment [2].

As to `O=C(CC(=O)c1ccccc1)c1ccccc1`, the AC50 in the experiment with SERPINA7 (gene 6906) was 8.66 µM (active). Same read-out and setting: with `O=CCc1ccccc1` the figure was 14.2 µM (active). Consider `c1ccc(CCc2ccccc2)cc1`, for which the result in experiment [1] was inactive.

In the case of `COc1ccc(N=Nc2cc(C)c(N=Nc3ccc(S(=O)(=O)O)cc3)cc2OC)cc1`, in the experiment on SERPINA7 (gene 6906), the AC50 was 35.5 µM (active). Turning to `CCCCCC(C=O)=Cc1ccccc1`, in experiment [1], the compound was classed as inactive.

As to `O=[N+]([O-])c1ccc(O)cc1C(F)(F)F`, the AC50 in the experiment with SERPINA7 (gene 6906) was 28.2 µM (active).

Regarding `CN(c1nccc(=O)[nH]1)C1CCN(c2nc3ccccc3n2Cc2ccc(F)cc2)CC1`, the call in experiment [1] was inactive.

With `CCCCC(CC)COC(=O)c1ccc(O)cc1` (stereo not drawn), in the experiment on SERPINA7 (gene 6906), the AC50 is 5.72 µM (active). The same measure, in the same setting: with `N[C@@H](Cc1cc(I)c(Oc2cc(I)c(O)c(I)c2)c(I)c1)C(=O)O` the figure was 0.0273 µM (active).

Regarding `CS(=O)(=O)OCCCCOS(C)(=O)=O`, the AC50 is 77 µM (active) in experiment [3]; 44.5 µM (active) in [5]; 100 µM (active) in [6]; 14.4 µM (active) in experiment [7]; 45.4 µM (active) in experiment [8]; 2.44 µM (active) in [9]. Moreover, the AC50 in [10] was 50.7 µM (active). Also, in experiment [4], the call was inactive. In the case of `FC(F)(F)COCC(F)(F)F`, the compound was classed as inactive in [11], in experiment [12], in experiment [13], in experiment [14], in experiment [15] and in experiment [16]. For the same compound, the call in experiment [1], in experiment [17], in experiment [18] and in experiment [19] was inactive. Consider `Oc1ccc2cc(SSc3ccc4cc(O)ccc4c3)ccc2c1`, for which the AC50 in the experiment on SERPINA7 (gene 6906) is 0.423 µM (active).

On to `O=C(c1ccccc1)C(O)c1ccccc1` (stereo not drawn), for which, in the experiment with SERPINA7 (gene 6906), the AC50 is 15.9 µM (active). The same measure, in the same setting: with `CC(C)CCCCCCCCCCCCCCC(=O)O` the figure was 5.3 µM (active). Turning to `C=C[Si]1(C)O[Si](C)(C=C)O[Si](C)(C=C)O[Si](C)(C=C)O1` (stereo not drawn), in the experiment with SERPINA7 (gene 6906), the result was inactive. `C=C(C)C(=O)OCCOCCOCCOC(=O)C(=C)C`: the outcome in experiment [1] was inactive. In the case of `OCc1cccc(Oc2ccccc2)c1`, in the experiment with SERPINA7 (gene 6906), the AC50 was 27.4 µM (active). `C=Cc1ccncc1`: the AC50 in [1] is 22.6 µM (active). Consider `O=C(Nc1ccc2c(O)c(N=Nc3ccc(N=Nc4ccc(S(=O)(=O)O)cc4)cc3)c(S(=O)(=O)O)cc2c1)c1ccccc1`, for which the AC50 with SERPINA7 (gene 6906) was 16.6 µM (active). The same measure, in the same setting: with `Clc1ccc(C(c2ccccc2Cl)C(Cl)Cl)cc1` (stereo not drawn) the figure was 1.79 µM (active). As for `C[C@@H]1CCN(C(=O)[C@H](CCCN=C(N)N)NS(=O)(=O)c2cccc3c2NC[C@H](C)C3)[C@@H](C(=O)O)C1`, the compound was classed as inactive in experiment [1]. Still for that read-out and setting: for `C=C(C)C(=O)OCCOCCOCCOCCOC(=O)C(=C)C` the value was “inactive”.

For the compound `COc1ccc(CCN2CCC(Nc3nc4ccccc4n3Cc3ccc(F)cc3)CC2)cc1`, the half-maximal activity concentration (AC50) in experiment [1] was 0.439 µM (active).

As for `COCCOCCOCCO`, the outcome in experiment [2] was inactive. Turning to `CCN(CC)C(=O)N(CC)CC`, the compound was classed as inactive in experiment [1].

Usually AC50 stands for the concentration giving half of the maximal activity seen.

For the origin of these results see PubChem BioAssay (EPA / NIEHS).
